# Screens (PubChem)
# L3MBTL1 block – blocks human L3MBTL1; AlphaScreen L3MBTL1–H3K9me1 peptide binding; Q9Y468; AID 485360; hit rate 0.66% among 230,000; Potency, µM (series often up to 57.1 µM), actives largely listed as inhibitors; note: nearly all actives have a fitted effect of over 60% in size
# Target sequence (Q9Y468 whole entry, looked up): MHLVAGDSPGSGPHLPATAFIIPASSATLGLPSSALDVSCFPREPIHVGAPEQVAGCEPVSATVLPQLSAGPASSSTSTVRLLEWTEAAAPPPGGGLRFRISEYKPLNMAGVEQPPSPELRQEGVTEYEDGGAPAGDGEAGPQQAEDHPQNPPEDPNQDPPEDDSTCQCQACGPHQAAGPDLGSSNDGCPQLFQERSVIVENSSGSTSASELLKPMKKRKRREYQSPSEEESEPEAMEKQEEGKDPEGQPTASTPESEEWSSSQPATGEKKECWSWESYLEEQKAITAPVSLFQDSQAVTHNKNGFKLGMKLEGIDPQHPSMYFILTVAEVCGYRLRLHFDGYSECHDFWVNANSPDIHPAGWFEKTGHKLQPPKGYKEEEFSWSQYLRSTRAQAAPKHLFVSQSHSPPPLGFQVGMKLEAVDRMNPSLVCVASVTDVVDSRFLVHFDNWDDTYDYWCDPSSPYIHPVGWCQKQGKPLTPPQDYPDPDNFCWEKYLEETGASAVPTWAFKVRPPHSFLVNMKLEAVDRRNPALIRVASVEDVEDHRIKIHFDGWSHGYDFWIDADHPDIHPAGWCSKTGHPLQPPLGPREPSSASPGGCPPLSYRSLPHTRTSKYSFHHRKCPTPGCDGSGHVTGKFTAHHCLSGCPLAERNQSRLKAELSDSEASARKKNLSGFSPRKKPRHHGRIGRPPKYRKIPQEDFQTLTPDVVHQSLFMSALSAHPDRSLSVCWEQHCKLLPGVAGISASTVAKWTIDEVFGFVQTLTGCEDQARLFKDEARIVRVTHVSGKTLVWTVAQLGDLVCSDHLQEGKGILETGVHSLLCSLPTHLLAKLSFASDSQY
#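 Displacement of a biotinylated histone H3(1-15) peptide monomethylated at Lys9 (75 nM) from L3MBTL1 (50 nM) was measured by AlphaScreen after a 30 min room-temperature compound incubation; cefsulodin titration served as intraplate control.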
# BAZ2B block – inhibitors of human BAZ2B bromodomain; AID 504333; Potency, µM (doses to about 114 µM), most hits filed as inhibitors; Q9UIF8; AlphaScreen BAZ2B-H3K14Ac peptide displacement; hit rate 4.4% among 360,000; note: nearly all actives have a fitted effect of over 60% in size
#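 Multi-concentration screen (max 110 uM) measuring displacement of acetylated histone H3 peptide from BAZ2B by AlphaScreen, using 50 nM protein, 50 nM peptide and 10 ug/mL streptavidin donor plus Ni-chelate acceptor beads.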
# G9a inh – inhibitors of human histone lysine methyltransferase G9a. Q96KQ7. hit rate 8.8% among 350,000. AID 504332. G9a H3K9 monomethylation, AlphaScreen, 2 h. Potency, µM (titrated, usually from 102 µM), actives largely listed as inhibitors; note: nearly all actives have a fitted effect of over 75% in size
#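 AlphaScreen detection with an anti-monomethyl H3K9 antibody quantified product after a 2 h room-temperature reaction containing 500 nM biotinylated H3K9 peptide, 20 µM SAM and 20 nM enzyme, which had been preincubated 15 min with compound.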
# HP1b chromo inh – inhibitors of HP1-beta chromodomain binding to methylated histone tails | AlphaScreen HP1-beta / biotin-H3K9me3 peptide binding | Potency, µM (highest dose often 114 µM), most hits filed as inhibitors | hit rate 0.56% among 390,000 | AID 540317; note: nearly all actives have a fitted effect of over 70% in size
#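 Compound inhibition of the preformed complex between 50 nM HP1-beta and 50 nM biotinylated H3K9me3 peptide was read by AlphaScreen. Buffer was PBS pH 7.4 with 0.01% Tween-20. Incubations ran 30 min at room temperature, with 10 ug/mL donor/acceptor beads.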
# Sfp inh – Sfp phosphopantetheinyl transferase inhibition | Q9F4F7 | Biochemical Sfp PPTase activity, qHTS | Potency, µM, most hits filed as inhibitors | hit rate 3.5% among 310,000;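 note: the enzyme is Sfp with the accession as filed and its product quenches rhodamine fluorescence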
#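 After 15 min at room temperature with compound, 15 nM Sfp received 5 uM rhodamine-CoA plus 12.5 uM BHQ-2-ybbR (50 mM Hepes pH 7.6, 10 mM MgCl2). Rate came from the fluorescence difference over 30 min, ex 525/em 598 nm.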
# JMJD2A Tudor – blocks the human JMJD2A Tudor domain | AlphaScreen JMJD2A-Tudor / H3K4me3 peptide binding | Potency, µM (series often up to 114 µM), usual class: inhibitors | hit rate 4.4% among 390,000 | AID 504339; note: nearly all actives have a fitted effect of over 50% in size
# A number is an active result; n = inactive; u = inconclusive; x = not tested or not shown; [ ] = remark or other dose. In the library only some 12% were active in any assay of this set; here they are far more common. Calls come from the whole dose curve; as a rule, active = well fitted curve in the direction sought with a large enough effect; inconclusive = small, poorly fitted or top-dose-only effect, or another doubt; inactive = no such curve, though single readings can be large; an effect the other way counts as inactive or inconclusive.
SMILES,L3MBTL1 block,BAZ2B block,G9a inh,HP1b chromo inh,Sfp inh,JMJD2A Tudor
CC(=O)C1=C(O)C(=O)N(c2ccc(S(=O)(=O)Nc3nccs3)cc2)C1c1ccc([N+](=O)[O-])cc1 (stereo not given),x,u,79µM,n,n,n
COc1cc(/C=N/n2c(-c3n[nH]c4c3CCC4)n[nH]c2=S)cc(OC)c1O,x,n,u,u,56µM,1.1µM
CN(Cc1ccccc1)C(=O)N1CCOCC1,n,n,x,n,n,n
COc1ccc(CCn2c(=O)c3ccccc3n(CC(=O)Nc3cccc(C)c3)c2=O)cc1OC,x,n,n,n,x,n
CCc1ccccc1NC(=S)N1CCNC(=O)C1CC(=O)OC (stereo not given),n,n,n,n,n,44.7µM
CC(=O)NCCNc1nc(-c2ccccc2CN(C)C)nc2ccccc12,x,x,x,x,n,x
COc1cccc(CN2CCN(S(=O)(=O)c3ccc(NC(C)=O)cc3)CC2)c1OC,n,n,n,u,n,2.51µM
c1ccc(-c2nc3ccccn3c2NC2CCCC2)nc1,u,50µM,n[12.7 µM],n,10µM,u
COc1ccc(C2C3=C(N=C4SCC(=O)N42)c2ccccc2CC3)cc1 (stereo not given),n,n,50.1µM,n,n,n
CC(C)(C)c1nc(CN2CCOCC2)cc(CN2CCOCC2)c1O,x,n,n[12.7 µM],n,n,32µM
CSc1nc2[nH]c(=O)n(O)c(=O)c2n1Cc1ccccc1,x,x,x,n,x,3.16µM
CCN(C(=S)NC(=O)CCc1ccccc1)c1ccccc1,n,n,8.9µM,n,n,u
Fc1ccc(-c2noc3ncnc(NCc4ccc(Cl)cc4)c23)cc1,x,n,n,n,x,n
N#C[C@@H]1[C@@H]2C(=O)N(c3ccc4c(c3)OCCO4)C(=O)[C@@H]2C2c3ccccc3C=CN21 (stereo not given in full),u,n,7.9µM,x,n,x
Cc1ccc(NC(=O)C2CCCN2S(=O)(=O)c2cccc3nsnc23)c(Br)c1 (stereo not given),x,u,u,n,x,u
CCC(COC)Oc1cc(NCc2ccccc2)c2ncn(C(C)C)c2c1 (stereo not given),u,50.1µM,n[0.501 µM],n,x,50.1µM
COc1cccc(/C=N/N2CCN(Cc3ccccc3)CC2)c1O,n,u,x,n,n,u
CC(/C=N/NC(=S)Nc1cccc(S(=O)(=O)N(C)C)c1)c1ccccc1 (stereo not given),n,n,8.9µM,n,89µM,20µM
CC(=O)Oc1cc(C(F)(F)F)ccc1C(=O)O,x,x,n[5.15 µM],x,n,x
CCCCN1CC(C)(C)Oc2cccc(F)c2S1(=O)=O,x,x,x,n,x,n
CCn1cc(/C=C(/C#N)S(=O)(=O)c2ccccc2)cn1,x,n,u,n,n,n
CCCc1cc(=O)n2nc(N3CCC(C(=O)NCc4ccco4)CC3)sc2n1,x,n,n,n,n,25.1µM
CCOC(=O)c1c2c(n(C)c1C)C(=O)C(=O)c1ccc(Br)cc1-2,x,x,x,n,x,n
CCc1cccc(C)c1NC(=S)NCC1CCN(c2ccc(OC)cc2)C1 (stereo not given),x,28.2µM,10µM,22.4µM,n,44.7µM
Cc1nn(S(=O)(=O)c2cccc([N+](=O)[O-])c2)c(C)c1Br,u,u,u,n,n,n
SMILES,L3MBTL1 block,BAZ2B block,G9a inh,HP1b chromo inh,Sfp inh,JMJD2A Tudor
Cc1cc(C)cc(C(=O)NC(CC(N)=O)c2ccc(N3CCCCCC3)c([N+](=O)[O-])c2)c1 (stereo not given),n,u,x,n,n,u
Fc1ccccc1-n1cn[nH]c1=S,n,n,10µM,n,n,28µM
COC(=O)c1ccc(/C=C2\SC(=S)N(CCCC(=O)N3CCOCC3)C2=O)cc1,x,x,x,n,x,n
Cc1cc(-c2csc(NC(=O)c3ccccc3C(F)(F)F)n2)c(C)n1Cc1ccccc1,n,n,44.7µM,n,n,n
CNC(=S)NNS(=O)(=O)c1ccc(OC)cc1OC,x,n,n,n,25µM,n
CCOC(=O)c1scc(-c2ccccc2)c1S(=O)(=O)Nc1ccccc1OC,x,u,14.1µM,n,x,n
O=C(CSc1nnc(-c2cccnc2)n1Cc1ccco1)N1CCc2ccccc21,n,n,n,n,20µM,n
Cc1cccc(C(=O)N/N=C/c2ccoc2)c1,x,50.1µM,n,n,n,n
NC(=O)c1ccc(NC(=O)C2CC(=O)N(c3ccc4c(c3)OCCO4)C2)cc1 (stereo not given),n,n,n[12.7 µM],n,x,n
CCCCC/C=C\C[C@@H](O)/C=C/C=C/C=C\[C@@H](O)CCCC(=O)O,x,x,n,x,n,x
Cc1ccc(Nc2nnc(SCC(=O)NC3CCCc4ccccc43)s2)cc1 (stereo not given),n,n,79µM,n,n,n
Cc1cccc(-n2nnc(-c3nc(-c4cccs4)no3)c2N)c1,x,n,n,n,x,n
CC(C)NC[C@H]1CCc2cc(CO)c([N+](=O)[O-])cc2N1,x,x,n[21.5 µM],x,n,x
O=c1c2[nH]c3ccc(Cl)cc3c2ncn1CCN1CCCCC1,n,n,n,n,n,n
COc1cc(OC)c(NC(=O)c2sc3ncn(CC(=O)N4CCOCC4)c(=O)c3c2C)cc1Cl,x,n,u,n,n,n
CC(C)C(=O)Nc1ccc2c(c1)nc(CCN1CCN(c3ccccn3)CC1)n2C,x,n,n,n,n,n
O=c1cc(CSc2ccccc2)[nH]c(=S)[nH]1,n,n,u,n,n,89µM
CCOc1ccc(CCNC(=O)Cn2nc(CC)n3c(cc4c(OC)cccc43)c2=O)cc1OCC,x,n,n,n,x,n
CCC(=O)Nc1nc(CC(=O)Nc2ccccc2)cs1,x,n,n,n,n,n
O=C(CC(NCCc1ccccc1)C(=O)O)Nc1ccc(O)cc1 (stereo not given),x,u,22µM,x,n,x
Cc1cc2c(s1)c1cnn(Cc3c(F)c(F)c(C(F)(F)F)c(F)c3F)c(=O)c1n2C,x,x,x,x,x,n
Cc1ccc(Cl)cc1N1CCN(C(=O)CSc2nnc3n2C(C)(C)Cc2ccccc2-3)CC1,n,n,8.91µM,n,n,89.1µM
COc1ccc(OC)c(-c2noc(N3CCN(c4ccc(Cl)cc4)CC3)n2)c1,x,n,n,n,x,u
CCCCCCCCCCCCCC[N+](C)(C)Cc1ccccc1,x,x,n[12.7 µM],x,39.8µM,x
C=CCc1cc(C)ccc1OCC(O)CN1CCN(c2ccccc2)CC1 (stereo not given),n,50.1µM,u,39.8µM,u,2.82µM
O=C(NCc1ccco1)C1CCCN1C(=O)Nc1ccc(Cl)cc1 (stereo not given),n,x,n,n,n,14.1µM
CCOc1cc(/C=N\NC(=O)c2ccc(NC(=O)C(C)(C)C)cc2)ccc1OC(=O)c1ccc(OC)cc1,x,n,n,n,n,n
C=CCN(c1ccc(C(=O)Nc2cccc(C)c2)cc1)S(C)(=O)=O,n,n,n,n,n,n
CC1=CC2C(C(O)CC3(C)C2CC(C)C32OCOC23COCO3)C2(C)C/C(=C\O)C(=O)C=C12 (stereo not given),x,x,x,n,x,n
